High-throughput results: PubChem, National Center for Advancing Translational Sciences (NCATS)
ALOX15B inhib – qHTS Assay for Inhibitors of 15-hLO-2 (15-human lipoxygenase 2) | Potency, µM (series often up to 57.1 µM), for the others: at the highest dose activity change, negative = inhibition, usual class: inhibitors | purified 15hLO-2, xylenol orange hydroperoxide absorbance | 110,000 compounds, 0.56% hits | Polyunsaturated fatty acid lipoxygenase ALOX15B (Homo sapiens), O15296; further: potency means the concentration at half of the fitted maximal effect; nearly all actives have a fitted effect of over 60% in size
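Read-out: hydroperoxide product oxidises ferrous iron, measured as xylenol orange complex via the 573-to-405 nm absorbance ratio after 30 min. Reaction: 50 nM enzyme, 15 min compound preincubation, 45 uM arachidonic acid, 90 min RT, Hepes pH 7.5 with Triton X-100.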
PNC inhibitor – High Content Assay for Compounds that inhibit the Assembly of the Perinucleolar Compartment | PC3M PTB-GFP, PNC prevalence imaging, 16 h; active compounds read low | activity change (PNC), negative = inhibition, % at 10 µM | 140,000 compounds, 3.1% hits;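 active means readout at or below -70, meaning at least 70% loss of cells showing the perinucleolar compartment, a nuclear body marking cancer cells; inconclusive means readout between -30 and a set limit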;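 further: plate controls were DMSO wells for no effect and camptothecin positive control wells for full effect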
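PC3M cells stably expressing PTB-GFP, 750–1000 cells/well, treated 16 h at 37 °C with compound (23 nl of library stock), in duplicate. After paraformaldehyde fixation and Hoechst stain, imaged at 20x; PNC prevalence scored by image analysis.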
IMPase inh – qHTS Assay for Identifying the Cell-Membrane Permeable IMPase Inhibitors; Inositol monophosphatase 1 (Rattus norvegicus), P97697; CHO-M1 cells, IP1 accumulation, HTRF TR-FRET ratio; inhibition (IP1 accumulation), % at 46.1 µM; 120,000 tested, under 10 active; active means well fitted curve in the direction sought with a large enough effect in the signal ratio, not every such curve was filed as active; inconclusive means small, poorly fitted or top-dose-only effect, or a change in a side signal; inactive means no such curve, though single readings can be large or run the other way; the % refers to the signal ratio;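 further: cells stimulated with carbachol in lithium chloride buffer; plate controls were DMSO basal wells for no effect and reference inhibitor wells for full effect; higher means more IMPase inhibition seen as more IP1 and lower FRET ratio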
Target sequence (P97697 whole entry, looked up): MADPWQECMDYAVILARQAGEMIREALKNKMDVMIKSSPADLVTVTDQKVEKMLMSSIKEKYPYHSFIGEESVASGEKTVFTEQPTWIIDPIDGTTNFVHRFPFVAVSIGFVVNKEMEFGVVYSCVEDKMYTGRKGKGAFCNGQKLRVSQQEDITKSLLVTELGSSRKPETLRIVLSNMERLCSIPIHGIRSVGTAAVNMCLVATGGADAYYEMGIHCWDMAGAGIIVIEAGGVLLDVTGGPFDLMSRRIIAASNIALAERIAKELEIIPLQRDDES
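The IP-One HTRF competitive assay in carbachol-stimulated CHO-M1 cells quantifies cellular IP1. Compounds spanned up to 46 uM final, and activity is expressed as AC50 from concentration-response fits of the ratio and donor data.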
IMPase Li inh – qHTS Assay for Identifying the Cell-Membrane Permeable IMPase Inhibitors: Potentiation with Lithium; CHO-M1 cells, IP1 TR-FRET (IP-One), carbachol + lithium; Potency, µM (doses to about 59.4 µM), without a hit: at the top dose activity, negative = IMPase inhibition, hits mostly inhibitors; 210,000 compounds, 0.35% hits; AID 1457, 2008;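 further: IP1 builds up when IMPase is blocked and the TR-FRET signal falls; potency means the concentration at half of the fitted maximal effect; plate controls were basal vehicle for no effect and high inhibitor control for full effect; nearly all actives have a fitted effect of over 50% in size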
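Readout is a homogeneous TR-FRET IP1 immunoassay (Ex 320, Em 665 and 620), where raised cytosolic IP1 lowers signal. Cells were CHO-M1 treated 30 min at 37C with test compounds plus a little lithium; AC50 values came from Hill-equation fitting.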
12-hLO inh – qHTS Assay for Inhibitors of 12-hLO (12-human lipoxygenase); purified 12-hLO, xylenol orange hydroperoxide absorbance; Potency, µM (highest dose often 57.1 µM), for the others: at the highest dose activity change, negative = inhibition, hits mostly inhibitors; 150,000 compounds, 0.12% hits; further: potency means the concentration at half of the fitted maximal effect; nearly all actives have a fitted effect of over 55% in size
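Purified human 12hLO (150 nM), preincubated 15 min with compound, then 40 uM arachidonic acid for 30 min, room temperature, Hepes pH 7.0 with 0.01% Triton X-100. Hydroperoxide detected by ferrous iron/xylenol orange; 573/405 nm absorbance ratio gives reaction progress.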
* = called active by the depositor; u = inconclusive; x = no result given; [ ] = another dose, or the depositor's remark. This is one part of a sample in which hits are shown more often than they occur. Unless noted, the call rests on the fitted dose curve; in most records, active means well fitted curve in the direction sought with a large enough effect; inconclusive means small, poorly fitted or top-dose-only effect, or another doubt; inactive means no such curve, though single readings can be large; an effect the other way counts as inactive or inconclusive. Unless noted, on the % scale 0 is the no-effect control and ±100 the full control effect.

SMILES	ALOX15B inhib	PNC inhibitor	IMPase inh	IMPase Li inh	12-hLO inh
CCCC(=O)Nc1nc(C)c(C(C)=O)s1	x	x	x	8.9µM*	x
C#CC1(O)CC(C)N(C)C(C)C1 (stereo not given)	2%	-91*	0	18%[38.3 µM]	3%
C=CCNS(=O)(=O)c1nc(C)c(Cl)c(C)c1C#N	4%	-85*	-14	15%[38.3 µM]	2%
Cn1c2c(c(=O)n(C)c1=O)C(C(F)(F)F)(C(F)(F)F)N=C(c1ccc(Cl)cc1)N2	-6%	30	6	21%[38.3 µM]	1%
CCOC(=O)CCC(NC(=O)CCCC(=O)NC(CCC(=O)OCC)C(=O)OCC)C(=O)OCC (stereo not given)	x	-8	0	-6%	4%
CN(C)c1ncc2nc(-c3ccc(F)cc3)c(=O)n(C[C@H]3CCCO3)c2n1	-4%	x	x	0%	x
Nc1nc(-c2ccccc2)cc(N2CCCCC2)n1	14%	-106*	-5	-3%[38.3 µM]	4%
COC(=O)c1c(C)oc2ccc(OC(=O)c3cccs3)cc12	4%	25	12	18%[38.3 µM]	-4%
CC(C)=CCNc1ncnc2c1c(C#N)cn2[C@H]1O[C@@H](CO)[C@@H](O)[C@@H]1O	-21%[11.4 µM]	x	x	2%	-2%[11.4 µM]
O=C(CCN1C(=O)C2C3C=CC(C3)C2C1=O)NCCc1ccccc1 (stereo not given)	0%	-93*	2	3%	-3%
COC(=O)/C(C)=C/CC12OC(C)(C)C3CC(C=C4C(=O)c5cc6c(c(CCC(C)(C)Cl)c5OC431)OC1(C)CCC(=C(C)C)C6C1)C2=O (stereo not given)	-4%	x	x	2%	-1%
CCc1cccc(CC)c1NC(=O)Cn1nnc2sc3c(c2c1=O)CCCC3	x	x	-6	x	x
CC(=O)c1cccc(NC(=O)C(Cc2ccccc2)NS(=O)(=O)c2ccc(Br)s2)c1 (stereo not given)	x	x	5	x	x
CC1=C/C(=C\c2ccc3c(c2)OCO3)C(=O)S1	-3%	-85*	-1	-8%[38.3 µM]	u
O=C1NC(=O)C(=C2CCCCCC2)S1	x	-105*	x	0%	-2%
O=c1[nH]c2[nH]c(=S)[nH]c(=S)c2[nH]1	12%[11.4 µM]	x	x	1%	-13%[11.4 µM]
Cc1c(-c2cccs2)[n+](=O)c2c(n1[O-])CCCC2	x	-100*	5	4%	0%
Cc1cccc2cc(CN(CC3CCCO3)C(=S)NCc3ccco3)c(=O)[nH]c12 (stereo not given)	x	12	x	-1%	3%
COc1ccc2c3c1OC1C[C@@H](O)C=C[C@@]31CCN(C)C2 (stereo not given in full)	-4%	x	-2	16%	-2%
Cc1ccccc1N=C1N=C(N)c2ccccc21	x	-96*	0	-6%	0%
COc1ccccc1NC(=O)c1c(C)oc2c1CCCC2	x	-114*	-7	24%	0%
Cc1cc(C)n(-c2ccc(C(=O)OCC(=O)Nc3ccc(S(=O)(=O)N4CCOCC4)cc3)cc2)n1	7%	-87*	7	-12%[38.3 µM]	-7%
CN(C)C(=O)n1nnnc1Cc1ccc(-c2ccccc2)cc1	-4%[0.0915 µM]	x	x	12%	-2%[0.00818 µM]
O=[N+]([O-])c1ccc(NCCO)c(OCCO)c1	-18%	x	x	2%	-2%
CCCn1nc(C(=O)OCC(=O)Nc2ncc(Cl)c(C)c2Cl)c2ccccc2c1=O	x	-113*	6	-1%	-2%
SMILES	ALOX15B inhib	PNC inhibitor	IMPase inh	IMPase Li inh	12-hLO inh
Cc1ccc2c(CC(=O)OCc3nc(N)nc(Nc4ccccc4C)n3)coc2c1	33%	u	4	12%[38.3 µM]	-12%
COc1ccc(-n2c(=O)c(C)nc3cnc(Oc4cccc(Cl)c4)nc32)cc1	8%	x	x	18%	-3%
O=C(COC(=O)CSc1ccc2ccccc2c1)NC1CC1	x	49	-20	x	3%
O=C(/C=C/c1ccccc1)c1ccc(NC2=NCCCS2)cc1	x	u	x	7%	-2%
COc1ccc2[nH]cc(CCNc3ccnc(-c4cccnc4)n3)c2c1	9%	x	x	0%	x
CN(C)c1ccc(NC(=O)/C=C/c2c(Cl)cccc2Cl)cc1	x	-93*	-4	-1%	-2%
Cc1c(Cl)c(=O)oc2cc(OCC(=O)NCc3cccs3)ccc12	x	-108*	x	-14%	-2%
CCCOCC(C)OCC(C)O (stereo not given)	-18%	x	x	9%	-4%
O=C(O)/C=C\C(=O)Nc1ccccc1F	x	-119*	0	-4%	3%
COc1cc(NC(=S)NC(=O)c2ccc(C(C)(C)C)cc2)ccc1NC(=O)c1cccs1	x	-115*	-4	-1%	11%
COc1ccc(S(=O)(=O)Nc2ccccc2C(=O)NC(C)C)cc1OC	-7%	-124*	3	-6%[38.3 µM]	-2%
Cc1cc(NCCN(C)C)n2nc(-c3cccs3)cc2n1	39%	-89*	-3	19%[38.3 µM]	2%
COc1ccc(OC)c(C2C(C(=O)c3sc(C)nc3C)=C(O)C(=O)N2CCN2CCOCC2)c1 (stereo not given)	-9%	-7	6	x	-2%
CCOC(=O)/C(C#N)=C1\C=CN(C)C(C)=N1	x	-100*	0	-5%	1%
O=S(=O)(c1ccccc1)N1CCC2(CCCN(Cc3cc(C(F)(F)F)cc(C(F)(F)F)c3)C2)CC1	5%	x	x	11%	0%
C=CCN=c1scc(-c2ccc(F)cc2)n1/N=C/c1ccccn1	x	u	25	9%	-4%
Clc1cccc2sc(N3CCCCC3)nc12	1%	-82*	2	24%[38.3 µM]	-12%
O=C(O)c1c(Cl)c(Cl)c(Cl)c(Cl)c1-c1c2cc(I)c(=O)c(I)c-2oc2c(I)c(O)c(I)cc12	7.9µM*	x	x	u	u
COc1ccc(CC(=O)Nc2ccc(-c3nnc(-c4ccccc4)o3)cc2)cc1OC	u	-2	-4	13µM*	6%
COc1ccc(/C=C/C(=O)OCCNC(=O)c2ccncc2)cc1OC	x	x	x	8%	x
COc1ccc(/C=N/NC(=O)c2cc(-c3ccc(Cl)cc3)n[nH]2)cc1OC	x	x	x	x	-3%
Cc1ccn2c(Nc3ccc4c(c3)OCCO4)c(-c3ccccc3O)nc2c1	x	x	0	x	x
COC(=O)N[C@H](CC(C)=O)c1cccc(C(F)(F)F)c1	x	33	x	2%	-2%
Cc1cccc2c1Oc1ccccc1[C@@H]2NC(=O)c1ccc([N+](=O)[O-])cc1	-11%[11.4 µM]	x	x	4%	4%[11.4 µM]
COc1ccc(N(C(=O)Cc2cccs2)C(C(=O)NC2CCCCC2)c2cccn2C)cc1OC (stereo not given)	x	-116*	x	2%	-2%
